Source: the supplement of paper PMC11417369
± gives the standard deviation of the averaged measurements. Whole data set: some 25,000 sequences, median “ln(normalized median fluorescence intensity)” near 8.6, cut for the highest 2% near 10. For the sample, the highest values were picked, then their nearest neighbours and some sequences at random.

The sequences below were run on PfAP2-EXP AP2 domain (GST-tagged) (assay: gcPBM binding intensity (ln(normalized median fluorescence intensity)); higher = stronger DNA binding).
How it was run: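 The binding buffer was 1× PBS containing 1% milk, 0.2 mg/ml BSA, 0.5% salmon testes DNA and 0.03% Triton X-100. In it, GST-tagged P. falciparum DNA-binding domains expressed in E. coli were applied for 1 h to an Agilent 4 × 180k array of primer-extended double-stranded 36-bp intergenic genomic probes plus negative controls. Binding intensity, read with Alexa488 anti-GST antibody and a 488 nm scan, is the highest Masliner-normalised natural-log median intensity across replicate spots of either probe orientation.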

Sequence | gcPBM binding intensity (ln)
ATATAGAATGTTTACACACGCAATAAATATATATAT [CACACA_site217] | 9.27 ± 0.13
ATTTTTTTTTTTTTTTTGGGGGGGTATACTTTTAAA [CACACA_negctrl_site1020] | 11.2 ± 0.18
TATATGGAGAGATATGCACACTGTATGAATGCCCCC [CACACA_site8853] | 10.3 ± 0.33
AGGGGAAATAAAATATAAATTATCATATATATATAT [XGTACX_negctrl_site366] | 9.94 ± 0.21
TTGTGTTCTTATTTTTACACCGAAAAATATTAAAAG [CACACA_negctrl_site535] | 8.55 ± 0.29
TATTTAAAATATTAAATTTGTAAAGTTCGAGGGAAG [GTGCAC_negctrl_site337] | 8.52 ± 0.48
AATCATTAAAGCATAATGTTTATGATCAATATGAAA [CACACA_negctrl_site887] | 8.27 ± 0.33
AAACATATATACATATGTACATATATACATATATGT [XGTACX_site5779] | 8.4 ± 0.26
ATATATATATATATATGTACACATATACGCTTTTTC [XGTACX_site3838] | 10.3 ± 0.28
ATTTTACATATTTGCACACATATATTTATATACATA [CACACA_site854] | 8.89 ± 0.4
TCTGGCATATAATATTGTACACATATATATATATAT [XGTACX_site8182] | 10.2 ± 0.33
AACTTTTAGAAGAACACACACATATAGATTATGACC [CACACA_site6256] | 8.8 ± 0.26
ATTTAGAAAAATAAAACACACATATAGATGTAAATA [CACACA_site7853] | 8.57 ± 0.58
TATATATAGAAACACACACACACATATATATATATT [CACACA_site2539] | 8.73 ± 0.67
TATCATTTTGTATATAGTACATATATAAAATCGTTA [XGTACX_site3875] | 8.35 ± 0.29
TCGTGTTTTAAAAAAATGAAGAAAAGTAAAAAAAAA [XGTACX_negctrl_site23] | 8.46 ± 0.67
ATATATATATATTTATGTACATATATTTTTTTTTTT [XGTACX_site8558] | 9.73 ± 0.28
ATTTAAAAAAGAAAGGTGCATTTCAATAATGTAAAA [GTGCAC_site9585] | 8.62 ± 0.15
ATAAATTTTTTTTTTTTTTTTTTTTTTTTTTTTTTT [CACACA_negctrl_site508] | 9.19 ± 0.057
TTCTTAATATTGCATGCACACTATATAATAATTGAA [CACACA_site4720] | 10.41 ± 0.057
TTTTATGATTGACACACACACAAAAAAAAAAAAAAA [CACACA_site7860] | 8.2 ± 0.43
AAAAAAAAAAAAAAAAGTACAAAAAAAAAAAAAAAA [XGTACX_site4549] | 8.26 ± 0.057

Sequence | gcPBM binding intensity (ln)
ATCTAAACCTTTTGAGCACACATATATATATATATA [CACACA_site8526] | 9.86 ± 0.7
AAAAGGAAAAATATCACACATATATATATATATATA [CACACA_site5586] | 10.2 ± 0.34
CACAAAAAGAAACACACACACATATATATATATATA [CACACA_site999] | 10.2 ± 0.22
AAATAAAATACAATATGATAAAATGTTATCATATAT [CACACA_negctrl_site538] | 8.35 ± 0.38
CATGTATTTTATATTACACACTAATATTATAGATAT [CACACA_site6819] | 8.27 ± 0.28
TATATATATAAACACACACACACATATATATATATT [CACACA_site8814] | 9.02 ± 0.23
ATATAATATATTTTCACACATATTTTATGATGATAA [CACACA_site5614] | 8.3 ± 0.42
TATATATATATATAATGTACATATATATAATATACA [XGTACX_site1552] | 10.1 ± 0.27
GGATTCAAAAAAAAAAATAAAAGTAAATAATAAATA [TGCATGCA_negctrl_site348] | 8.27 ± 0.42
ACAAATACAAAAAAAGGTACACACATAATATATTTA [XGTACX_site5515] | 8.72 ± 0.51
TATTCCTTCTACAATTAAATAATTATAATAAATATA [GTGCAC_negctrl_site26] | 8.46 ± 0.46
ATATATTATTTCTAGTGTACATACCCATATATAATA [XGTACX_site8902] | 8.97 ± 0.33
ATACATTCTAATACGTGTACATATATATATATATAT [XGTACX_site1881] | 10.2 ± 0.28
ATAAATAAATAAGTACATATATATATGTATATATAT [TGCATGCA_negctrl_site223] | 8.775 ± 0.021
ATTTATTTTATTTTCACACACAAAAATAAATATCCG [CACACA_site2414] | 8.44 ± 0.44
ATTTGTATATATTAATGTACACACATGCGTATGTTC [XGTACX_site7579] | 8.73 ± 0.41
TATATTCTTTTAAACAGTACACACACACATATATAT [XGTACX_site1701] | 8.96 ± 0.44
ACACACATATATACATGTACATATATATATATATAT [XGTACX_site451] | 10.1 ± 0.3
ATATATATATATAGTGCACACATATAAAATATATAT [CACACA_site8884] | 10.29 ± 0.021
AAAATTAAAAATTACTGTACGTATTAGAGAATAAAT [XGTACX_site2567] | 8.53 ± 0.32
CACAGACACGGACACACACACACACCCACATATATA [CACACA_site4355] | 8.73 ± 0.41
GTTATACATTTGAAAAGTACTCATGATTTTTTTTTT [XGTACX_site8177] | 8.75 ± 0.45

Sequence | gcPBM binding intensity (ln)
AAAAAAAATACATACATACACACATATATATATATA [CACACA_site912] | 9.98 ± 0.38
ATATATATATATAAATGTACAGGCTTATCTCTTATT [XGTACX_site1828] | 10.2 ± 0.12
TATTTTAAAAAAAAAAGTACACATAATATATATAAC [XGTACX_site5416] | 8.64 ± 0.26
AAAAAAAAGAAACACACACACATACACATAAATATA [CACACA_site3807] | 8.79 ± 0.47
AATATAATATACATATGTACATATATATATATATAT [XGTACX_site8218] | 10 ± 0.32
TTTCGTAACTATTTGTGTACATATATATATATATAT [XGTACX_site2920] | 10.3 ± 0.29
AAAAAAAAAAAAAATTCACACACATATAAAAAATTA [CACACA_site8140] | 8.31 ± 0.47
CCATATACAACCATACGTACATATATATATATATAT [XGTACX_site8193] | 10.2 ± 0.2
ATTTTATTTTTTCACACACACATATATATATATATA [CACACA_site3334] | 10.2 ± 0.32
ACATTTTTTTCATATCGTACATATTATAATATTTTC [XGTACX_site6524] | 8.9 ± 0.39
AAGGAATAATATAAAACACACACATAAATATAAATA [CACACA_site9115] | 8.68 ± 0.26
GATATGTGTATAATATGTACATATATATATATATAT [XGTACX_site6531] | 10.2 ± 0.5
TCATTTTATTTTTTCACACACACATATATATATATA [CACACA_site3333] | 10.1 ± 0.33
ATAATAAAAAAAAATGCACACATATATATATATATA [CACACA_site8766] | 10.3 ± 0.34
GGATAAAATGCTACGAGTACATAAGCATTTTTCCCT [XGTACX_site7796] | 8.73 ± 0.35
AGAAATAAGAAATATACACACATATATATATATATA [CACACA_site2808] | 10.2 ± 0.18
TATTCATGCATATACACACACATATATTTATATTTT [CACACA_site7786] | 8.77 ± 0.35
TTTTTTAAATTTAAAGTGCATTATTATATATTTGTA | 8.65 ± 0.15
AATTTTTAGTATATAACATAAAATAAAATAAAATAA [GTGCAC_negctrl_site696] | 8.47 ± 0.38
ATCTTTTCATATTGCTGTACAAATTATTTTCATTCG [XGTACX_site492] | 9.05 ± 0.45
TATATATAGAAACACACACACATATATATATATATT [CACACA_site4115] | 8.7 ± 0.37
TTTCCTAGCACATGCACACAAAAAAAAAAAAAAAAA [CACACA_site1404] | 8.35 ± 0.35

Sequence | gcPBM binding intensity (ln)
ATAAGTAATATAATATGTACATATATATATATATAT [XGTACX_site3818] | 10.2 ± 0.37
TTTATTTTGACAGATTGTACACTTTATACATGTTTT [XGTACX_site2356] | 8.8 ± 0.44
TATTTTATAAATTAATGTACATAAATTATATCTACT [XGTACX_site3625] | 8.35 ± 0.16
ATAATATAAATACAAACACACAATTGCGTCCACATT [CACACA_site5039] | 8.82 ± 0.38
AAAAAAAAAAAAAAAAAAAAAAAAAAAATTCTATAT [GTGCAC_negctrl_site468] | 9.28
TTTTTCTTTTTTACAGTGCATAAATATATGTATTGT [GTGCAC_site9399] | 8.61 ± 0.32
TTATTATATAAAATAAATAACAAAAAAAATAAAATA [GTGCAC_negctrl_site548] | 8.45 ± 0.43
ATATATATATATATATGTACTTATTTATTTATTTAT [XGTACX_site4645] | 10.2 ± 0.51
TATATATATATATATATACACACTTGTGCAGAATAT [CACACA_site2216] | 10.2 ± 0.41
TATATATATACATACATACACACATATATATATATA [CACACA_site4109] | 10.1 ± 0.67
GGAATATATATACATACACACATATATATATATATA [CACACA_site1666] | 10.1 ± 0.33
GGAAAAGGTATCCGTTCACACATAAATGGATACCAT [CACACA_site5072] | 8.31 ± 0.4
CATATTATATTCTGCTTACACACATATATATATATA [CACACA_site3059] | 10.1 ± 0.42
TAATATTGACTATATACACACATATAAATATAAATA [CACACA_site6414] | 8.4 ± 0.33
GAAGACAATTATATGTGTACATATATATACATATAT [XGTACX_site4630] | 8.44 ± 0.25
ATTTTTTTCTTTTCTTTTTTCTTTTTTTTTTTTGGT [CACACA_negctrl_site1146] | 8.35 ± 0.61
ATTTTTTATTGTTATAAAAAAAAAATTAAACAATTA [CACACA_negctrl_site1077] | 8.19 ± 0.46
ATATATATATATTCCACACACACACTAATAAAAAAA [CACACA_site9214] | 9.94 ± 0.16
ATATATTTCTGTCAAGCACACATAATATTAATATAT [CACACA_site7993] | 8.86 ± 0.45
TATATGAAGCTATAGACACACATATAAAAATATAAT [CACACA_site4850] | 8.64 ± 0.47
ATATATATATATAAAGGTACACATTTATTAAATATA [XGTACX_site7102] | 10.1 ± 0.12
AATAAATGGAATGTCACACATATATATATATATATA [CACACA_site4869] | 10.2 ± 0.37
